# Results published in PubChem BioAssay.
# Where “and” joins values, the source holds several entries; their conditions need not be identical. Equal values may be shown once. Calls of active or inactive are those of the source. Cut-off read from the data, not from the text of the source, unless noted: active = parasite load remaining mostly below about 12% (no sharp cut-off); inactive = mostly above about 10%.
# Columns and labels:
# [1] = P. berghei load reduction in hepatocytes – cell-based, HepG2, luciferase luminescence, HepG2 viability, primary screen (AID 624349);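 note: 100% = mean of DMSO negative control wells on the same plate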; settings: P. berghei liver stage in HepG2, luciferase luminescence, concentration not given here; parasite load remaining: stronger effect = lower value; viability: measured here: HepG2 viability without parasites
# [2] = Wnt pathway potentiators raising nuclear beta-catenin – imaging, WNT3A-conditioned medium, mouse C2C12, NPC library, primary screen (AID 1117326; in the data active = nuclear beta-catenin stimulation mostly above about 4.2%, no sharp cut-off; inactive = mostly below about 10%; note: reference of the scale not given here); settings: stronger effect = higher value
# [3] = stimulators of insulin release from INS-1E, primary screen, cell-based, 5 mM glucose, NPC library (AID 1117329;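 active = compound raises insulin release from rat beta cells at 5 mM glucose, no numeric limit stated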; note: reference of the scale not given here); settings: rat INS-1E insulin secretion, at 10 µM, stronger effect = higher value
# [4] = growth inhibition of GSK3B-pretreated HCT116 cells – cell-based, CellTiter-Glo, 0.2 to 20 µM (AID 1117336;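 active = compounds lowering colon cancer cell viability after pretreatment blocking the GSK3B kinase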); settings: HCT116 viability after GSK3B inhibitor, at 20 µM, stronger effect = higher value
# [5] = inhibition of endothelial tube formation, primary screen, imaging, VEGF stimulated, CD31 staining, tube area, NPC library (AID 1117340;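 active = compound that reduces growth-factor-driven endothelial tube area in a mixed cell culture, no cutoff stated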); settings: VEGF-stimulated ADSC/ECFC co-culture, at 10 µM, stronger effect = higher value
# [6] = GLP1 release stimulators, primary, NCI-H716, NPC library (AID 1117341;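 active = compound raises GLP1 secretion from the human gut endocrine cells, with no numeric limit stated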; note: reference of the scale not given here); settings: NCI-H716 cells, at 10 µM, stronger effect = higher value
# [7] = HCT116 colon cancer cell growth inhibition, primary screen, CellTiter-Glo luminescence, NPC library (AID 1117342;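 active = compounds that lower survival of HCT116 colon cancer cells in the luminescence readout, no numeric limit stated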); settings: at 20 µM (top of the series)
# [8] = reduced SW480 viability measured with CellTiter-Glo, NPC library, primary (AID 1117343;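 active = compounds that lower viability of the colon cancer cells in the luminescence readout, with no numeric limit stated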); settings: CellTiter-Glo luminescence; at 20 µM (top of the series)
# [9] = NPC library primary testing for decreased DLD-1 cell viability via CellTiter-Glo (AID 1117346;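 active = compounds that lower survival of DLD-1 colon cancer cells in the luminescence readout, no cutoff given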); settings: DLD-1 viability, CellTiter-Glo luminescence; at 20 µM (top of the series)
# [10] = target: 6-phosphogluconate dehydrogenase, decarboxylating (Homo sapiens) (UniProt P52209); assay: inhibition of human phosphogluconate dehydrogenase – biochemical, recombinant enzyme, NADPH absorbance, primary screen (AID 1159550;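 active = at least 20% inhibition of 6-phosphogluconate dehydrogenase activity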); settings: recombinant 6PGD, NADPH absorbance 341 nm; at 10 µM; stronger effect = higher value
# Sequence of 6-phosphogluconate dehydrogenase, decarboxylating (Homo sapiens) (P52209 whole entry, looked up): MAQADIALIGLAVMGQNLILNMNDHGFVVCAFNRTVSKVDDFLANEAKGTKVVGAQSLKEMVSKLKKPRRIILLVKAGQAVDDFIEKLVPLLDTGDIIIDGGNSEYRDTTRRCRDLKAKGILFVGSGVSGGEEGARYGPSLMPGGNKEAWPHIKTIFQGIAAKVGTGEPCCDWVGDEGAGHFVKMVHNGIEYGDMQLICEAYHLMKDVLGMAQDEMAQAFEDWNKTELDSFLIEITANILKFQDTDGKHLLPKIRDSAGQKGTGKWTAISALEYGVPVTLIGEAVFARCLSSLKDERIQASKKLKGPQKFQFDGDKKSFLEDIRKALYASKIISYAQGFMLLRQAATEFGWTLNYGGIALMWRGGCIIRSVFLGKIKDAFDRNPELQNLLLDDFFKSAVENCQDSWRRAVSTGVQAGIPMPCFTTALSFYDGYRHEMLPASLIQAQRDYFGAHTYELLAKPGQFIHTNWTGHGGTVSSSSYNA
Structure (SMILES),parasite load remaining [1],viability [1],nuclear beta-catenin stimulation ([2]; at 10 µM),"nuclear beta-catenin stimulation ([2]; stimulation, at 2 µM) [%]",insulin secretion stimulation [3],viability decrease [4],tube area decrease [5],GLP1 secretion stimulation [6],inhibition of viability [7],viability decrease (inhibition) [8],viability decrease (inhibition) [9],inhibition [10]
Cc1cc(C(C)(C)C)c(O)c(C(C)(C)C)c1,72.6% (inactive),95.9%,1.4% (inactive),0.1,-0.6% (inactive),-7.15% (inactive),-2.9% (inactive),14.2% (inactive),10.4% (inactive),3.9% (inactive),-5.5% (inactive),14.6% (inactive)
O=c1oc2cc(O)ccc2s1,62.7% (inactive),88.6%,-2.6% (inactive),0.6,2.9% (inactive),-9.5% (inactive),11.8% (inactive),-4.3% (inactive),-4.7% (inactive),3.7% (active),10.2% (inactive),11.7% (inactive)
CCC(Cc1c(I)cc(I)c(N)c1I)C(=O)O (centres undefined),85.1% (inactive) and 170% (inactive) and 66.3% (inactive),78.9% and 86.3% and 103%,1.2% (inactive),-1.1,0.8% (inactive),-70.8% (inactive),4% (inactive),1.8% (inactive),7.7% (inactive),18.6% (inactive),-5.3% (inactive),-0.317% (inactive)
O=c1cc[nH]c(=S)[nH]1,64% (inactive),87.2%,-0.3% (inactive),1.5,-0.7% (inactive),-5.7% (inactive),11.6% (inactive),-6.9% (inactive),1.83% (inactive),-9.6% (inactive),-8.5% (inactive),13.5% (inactive)
CCCCC1(COC(=O)CCC(=O)O)C(=O)N(c2ccccc2)N(c2ccccc2)C1=O,87.9% (inactive),101%,6.3% (inactive),4.7,2.3% (inactive),10.8% (inactive),-1.7% (inactive),-1.7% (inactive),0.4% (inactive),-17.1% (inactive),9.4% (inactive),-3.37% (inactive)
Nc1ccc(C(=O)O)cc1,102% (inactive) and 75.6% (inactive),74.3% and 91.3%,-0.9% (inactive),0.3,-1% (inactive),2.35% (inactive),-16.4% (inactive),0.8% (inactive),-6.1% (inactive),13.3% (inactive),-4.7% (inactive),6.16% (inactive)
CCCCc1nc(Cl)c(CO)n1Cc1ccc(-c2ccccc2-c2nn[nH]n2)cc1,128% (inactive) and 49.4% (inactive),84.8% and 98.4%,2.6% (inactive),2.1,0.1% (inactive),-41.3% (inactive),11.8% (inactive),1.1% (inactive),-10.5% (inactive),28.5% (inactive),-22.4% (inactive),-22.5% (inactive)
CCCCC(CC)CN=C(N)NC(N)=NCCCCCCN=C(N)NC(N)=NCC(CC)CCCC (centres undefined),-0.04% (inactive) and -6.78% (inactive),41.3% and 33.2%,-3.7% (inactive),-1.8,22.3% (active),99.1% (active),108% (active),0% (inactive),99.6% (active),97% (active),102% (active),-3.86% (inactive)
CC(Cc1cccc(C(F)(F)F)c1)NCCOC(=O)c1ccccc1 (centres undefined),112% (inactive) and 111% (inactive) and 72.4% (inactive),102% and 77% and 73.5%,2.3% (inactive),3.6,3% (inactive),-38.7% (inactive),0.6% (inactive),2.6% (inactive),18.1% (inactive),51.4% (active),28.7% (inactive),16.1% (inactive)
NC[C@H]1O[C@H](O[C@H]2[C@H](O)[C@@H](O[C@H]3O[C@H](CO)[C@@H](O)[C@H](N)[C@H]3O)[C@H](N)C[C@@H]2N)[C@H](N)[C@@H](O)[C@@H]1O,95.5% (inactive) and 56.4% (inactive),69.4% and 85.5%,0.8% (inactive),-1.6,-0.7% (inactive),-7.8% (inactive),-8.4% (inactive),1.5% (inactive),9.9% (inactive),6.5% (inactive),-1.7% (inactive),5.79% (inactive)
Nc1nc(=S)c2[nH]cnc2[nH]1,146% (inactive) and 64.9% (inactive),48.2% and 41.8%,14.8% (inactive),6.2,-2% (inactive),47.4% (active),104% (active),1.9% (inactive),96.4% (active),101% (active),52.9% (active),4.15% (inactive)
CC(=O)NO,102% (inactive) and 55.8% (inactive),71.8% and 93.7%,0% (inactive),0.9,5.1% (inactive),30.9% (inactive),11.1% (inactive),10.8% (active),10.6% (inactive),69.2% (active),56% (active),-9.51% (inactive)
